Assay results published in PubChem BioAssay AID623868 (Vanderbilt High Throughput Screening Facility, 2012).
Hit rate of the full screen: of about 2,100 compounds, about 760 (36%) were called active. The list is a sample of the results. Values without a mark were called inactive.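 Rule for the calls: active = thallium-flux fluorescence traces judged by eye to show enhanced or reduced glutamate response, manual score 1 or -1, so both directions (some results past the limit were not filed as active); inactive = the rest, including fluorescent or raised-baseline compounds.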

Experiment: thallium influx changes without GIRK channels – cell-based, HEK-293 rmGlu8, no GIRK, thallium flux, counter-screen for GIRK activator project, confirmation (AID 623868);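 note: extra codes mark interference with 3 for fluorescent and 4 for baseline rise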
Settings: thallium flux fluorescence, at 10 µM, actives lie on both sides, codes: 1 enhancer, -1 blocker, 0 none, thallium stimulus containing EC20 glutamate

| Compound | manual score |
| --- | --- |
| Cc1ccc2nc(NCc3ccccc3)[nH]c2c1 | 0 |
| Fc1cc(F)c2nc(Nc3nc4c(F)cccc4s3)sc2c1 | 1 (active) |
| COc1ccc(S(=O)(=O)N(CC(=O)N2CCN(c3ccccc3)CC2)c2ccccc2)cc1 | 0 |
| COc1cc(-c2nnc(CSc3nc4ccccc4s3)o2)cc(OC)c1OC | 0 |
| CN1CCN(CC(=O)N2c3ccccc3C(C)(c3ccc(Cl)cc3)CC2(C)C)CC1 (stereo not given) | 0 |
| COc1ccc(NC(=O)CSc2nnc(-c3ccccn3)n2Cc2ccco2)cc1OC | 0 |
| CC(C)c1nc(N2CCOCC2)c(C#N)c2c1CCCC2 | 0 |
| COc1ccc(CC(=O)Nc2cc(=O)n(C)c(=O)n2C)cc1 | 0 |
| S=c1[nH]c2cc(Cl)ccc2s1 | 1 (active) |
| COC(=O)c1ccc(CSc2ccc3nnc(-c4ccccc4)n3n2)o1 | -1 (active) |
| COc1ccc(C(=O)Nc2ccc(S(=O)(=O)NCc3ccco3)cc2)cc1OC | -0.5 |
| CC(C)Cc1nnc(NC(=O)CSc2nc(=O)cc(N)n2-c2ccccc2)s1 | 0 |
| CCOC(=S)NC(=O)c1sc2ccccc2c1Cl | 1 (active) |
| CC1CCN(c2ccc(/C=N/n3nnnc3N)cc2[N+](=O)[O-])CC1 | 0 |
| O=C(Oc1c(Cl)cc(Cl)c2cccnc12)c1cccc([N+](=O)[O-])c1 | 1 (active) |
| Cc1cc2c(cc1C)C(=O)NC(C)(C)C2 | 0 |
| COc1cccc(CNc2nc3ccccc3n2CCN2CCCCC2)c1OC | 0 |
| CCCCn1nc(C(=O)N2CCc3ccccc32)c2ccccc2c1=O | 0 |
| Cc1cccc(NC(=S)NC(=O)CCc2ccccc2)c1 | 1 (active) |
| O=C(NC(=S)Nc1ccccc1N1CCOCC1)c1ccco1 | 1 (active) |
| Cc1cc(C)n(-c2ccc(C(=O)OCC(=O)Nc3ccc(Cl)c(S(=O)(=O)N(C)C)c3)cc2)n1 | 0 |
| O=C(NN=c1c(=O)c2ccccc2c1=O)c1ccccc1 | 1 (active) |
| CN(C(=O)c1cccnc1)c1nnc(-c2cnccn2)s1 | 0 |
| O=C(Nc1nc2ccccc2s1)c1cc(-c2ccccc2)nn1-c1ccccc1 | 0 |
| CCCCCCCC1CC(CSc2ncn[nH]2)OC1=O (stereo not given) | 0 |
| O=c1[nH]c(SCc2ccccc2Cl)nc2c1CCCC2 | 0 |
| CN1C(=O)c2oc3ccccc3c(=O)c2C1c1ccccn1 (stereo not given) | 0 |
| C=C(C)C1CC=C(C)/C(=N/NC(=O)c2ccc(NC(=O)CCC)cc2)C1 (stereo not given) | 0 |

| Compound | manual score |
| --- | --- |
| O=C(NNC(=O)c1cccnc1SCc1cccc([N+](=O)[O-])c1)c1cccnc1 | 0 |
| Cn1c(-c2ccc(-c3ccccc3)cc2)c[nH]c1=S | 0 |
| Cc1cccc(-n2ncc3c(NCCc4ccc(S(N)(=O)=O)cc4)ncnc32)c1 | 0 |
| C=CCSc1nc2sc3c(c2c(=O)n1CC)CCc1ccccc1-3 | 1 (active) |
| COc1ccc2occ(C(=O)c3ccc(N=C(C)N(C)C)cc3)c2c1 | 0 |
| CC(C)(C)c1ccc(-c2n[nH]c(=S)n2C2CCCC2)cc1 | 1 (active) |
| Cc1ccc(/C=C/C(=O)c2ccccc(=O)c2O)cc1C | 1 (active) |
| CCCCc1ccc(NC(=S)Nc2ccc(Cl)c(S(=O)(=O)N(C)C)c2)cc1 | 0 |
| CC(C)CNC(=S)NC(=O)c1ccc(Cl)cc1Cl | 1 (active) |
| COc1ccc(OC)c(S(=O)(=O)N(C)CC(=O)N2CCN(c3ccccc3F)CC2)c1 | 0 |
| COc1cc2c(C(=O)N3CCN(C4CCCCC4)CC3)cn(CC(C)C)c(=O)c2cc1OC | 0 |
| Cn1cc(S(=O)(=O)Nc2ccc(F)cc2F)c(=O)n(C)c1=O | 0 |
| CC(=O)c1c(C)[nH]c(C(=O)CSc2ncnc3sc(-c4ccccc4)cc23)c1C | 1 (active) |
| CCOC(=O)CSc1nc2c(sc3ccccc32)c(=O)n1CCCN1CCOCC1 | 0 |
| O=C(COc1ccc(Br)cc1Br)NC(=S)N1CCCc2ccccc21 | 0.5 |
| COc1ccc(C(=S)Nc2ccc(N(C)C)cc2)cc1 | 0 |
| Cc1ccc(NC(=O)Cn2cccc2)cc1Cl | 0 |
| CC(CCc1ccccc1)NC(=O)N1CCOCC1 (stereo not given) | 0 |
| CC1CC(C)CN(C(=S)Nc2ccc(SC(F)F)cc2)C1 (stereo not given) | 0 |
| CN(c1ccc(OCC(=O)OCC(=O)Nc2ccccc2F)cc1)S(=O)(=O)c1cccs1 | 0 |
| N#Cc1nc(Cc2ccccc2)oc1NCCc1ccccc1 | 0 |
| C/C(=N\NC(=S)NC(C)C)c1ccc(Cl)s1 | 1 (active) |
| O=C(CSc1nc2ccccc2c(=O)n1CC1CCCO1)N1CCN(c2ccccc2)CC1 (stereo not given) | 0 |
| CCCCOc1ccc(C(=O)NNC(=S)NC(=O)CC)cc1 | 1 (active) |
| O=C(NC(=S)N1CCCc2ccccc21)c1ccc([N+](=O)[O-])cc1 | 1 (active) |
| Cc1ccccc1C(=O)NNC(=O)C(=O)Nc1cccc(Cl)c1C | 1 (active) |
| O=C(CSc1nc(O)cc(=O)n1-c1ccccc1)N1CCCCC1 | 2 |
